Measurements as given in PubChem BioAssay AID1745851 (National Center for Advancing Translational Sciences (NCATS), 2022).
The list shows a part of the results. A call without a number means that no potency is given here. Inconclusive results are not listed. Activity calls are given as the source filed them. The call rests on the fitted dose curve; in most records, active means well fitted inhibition curve with a large enough effect; inconclusive means small, poorly fitted or top-dose-only effect; inactive means flat fitted curve, though single readings scatter.

test: Counterscreen for Target Class Profiling of Small Molecule Inhibitors of Methyltransferases; conditions: MTase-Glo coupled enzymes, SAH conversion luminescence, no MTase; series mostly up to 57.3 µM
Source text: PI: Matthew D. Hall Ph.D. and Quinlin M. Hanson Ph.D. National Center for Advancing Translational Sciences (NCATS) National Institute of Health (NIH) Rockville, MD Target class profiling (TCP) is a chemical biology approach amenable to investigating understudied biological targets. TCP is achieved by developing a generalizable assay platform and applying it to screen a curated set of compound libraries against representative members of a target class. Small molecule methyltransferases (SMMTase) are a subclass of methyltransferase that act on metabolites to modulate signaling pathways, metabolize xenobiotics, or balance the available methyl pool. We screened four curated libraries totaling 27,574 unique compounds against the SMMTases nicotinamide N-methyltransferase (NNMT), phenylethanolamine N-methyltransferase (PNMT), histamine N-methyltransferase (HNMT), glycine N-methyltransferase (GNMT), catechol O-methyltransferase (COMT), and guanidinoacetate N-methyltransferase (GAMT). The data generated by this TCP can be leveraged for informed tool molecule development. For example, in the associated publication we identified a chemotype of HNMT-selective inhibitors. Additionally, we identified a putative SMMTase-selective inhibitor with potential as a tool molecule for studying broader methyltransferase biology. High-through put screening assays were developed at the National Center for Advancing Translational Science (NCATS) for the enzymes NNMT, PNMT, HNMT, GNMT, COMT, and GAMT. Enzymatic activity was measured as a function of SAM cofactor conversion using the MTase Glo kit (Promega) for all enzymes. All assays were performed in 1536-well format with substrates and SAM concentrations at KM values. Enzyme concentration and assay timing were optimized for 10-20% SAM conversion. Initial screening of 27,574 compounds was done as single-point assays using the highest compound concentration (40 uM). 1,434 compounds were identified as hits (at least 50% inhibition) under these conditions. These compounds were replated in 11-point dose response and assayed against NNMT, PNMT, HNMT, GNMT, COMT, GAMT, and a counter-assay. The IC50 and efficacy (maximal response) values were determined for each dose-response curve. These values are also accounted for in the area under the curve (AUC) values.
PROTOCOL TABLE (as described by Inglese J, Shamu CE and Guy RK. 2007) SEQUENCE No. (e.g., 1, 2, 3, etc.); PARAMETER (e.g., Cells, Incubation, Reagent, etc.); VALUE; DESCRIPTION. 1; Reagent; 3 uL; SAH (16 uM) in reaction buffer, columns 1-48. 2; Reagent; 1 uL; SAM (4x) in reaction buffer, columns 1-48. 3; Controls; 23 nL; DMSO in column 4; sinefungin in DMSO (0 uM - 40 uM) in 7-point 1:2 dilution series (n = 2) in column 2. 4; Compounds; 23 nL; Columns 5-48. 5; Time; 20 min; Incubation. 6; Reagent; 1 uL; MTase-Glo reagent (5X), columns 1-48. 7; Time; 30 min; Incubation. 8; Reagent; 5 uL; MTase-Glo Detection reagent, columns 1-48. 9; Time; 30 min; Incubation. 10; Detection; Luminescence; ViewLux uHTS Microplate Imager (PerkinElmer). NOTES (numbers refer to Sequence numbers above) 1, 2. White Medium Binding 1536-well plates (white, flat bottom, medium binding Cat# AWK010000A, Aurora Microplates, Scottsdale, AZ); Reaction buffer: 50 mM Tris, pH 8.0, 3 mM MgCl2, 1 mM EDTA, 50 mM NaCl, 1 mM DTT, and 0.1 mg/mL BSA; refer to tables 2 and S1 for specific reagent concentrations. 3, 4. Pintool transfer 5, 7, 9. Room temperature 5. Final reaction conditions: 1 uM SAH, 4 uM SAM, 50 mM Tris, pH 8.0, 3 mM MgCl2, 1 mM EDTA, 50 mM NaCl, 1 mM DTT, and 0.1 mg/mL BSA. 7. Conversion of SAH to ADP; MTase Glo Kit (Promega, Madison, WI). 9. Conversion of ADP to ATP and detection by UltraGlo luciferase; MTase Glo Kit (Promega, Madison, WI). 10. Settings: 20 s exposure, 1X binning, high gain, medium speed. REFERENCES: Inglese J, Shamu CE and Guy RK, Reporting data from high throughput screening of small molecule libraries, Nature Chemical Biology, 2007, 3(8): 438-441. doi.org/10.1038/nchembio0807-438. […]

Row | Compound | Potency
1 | CCCc1sc(NC(=O)C[C@H]2NC(=O)c3ccccc3NC2=O)nc1C(=O)OC | inactive
2 | CC1(C)[C@H](Cc2cc(-c3ccccc3)on2)C[C@@H]1NCC1CC1 | inactive
3 | COc1cc2c(cc1O)NC(=O)CC2c1cn[nH]c1-c1cc(C)ccc1C (configuration not stated) | inactive
4 | CC(C)CCN1CC2(CCCN(C(=O)c3ccn(C)c(=O)c3)C2)CCC1=O (configuration not stated) | inactive
5 | COc1ccccc1-c1[nH]nc2ncc(C(=O)N3CCN(Cc4ccccc4)CC3)nc12 | inactive
6 | O=C(Nc1ccc2ncnc(N3CCCCC3)c2c1)C1CCCCC1 | 9.61 µM (active)
7 | Cc1cnc(C2CCC2)n1C1CCN(C(=O)CCC2CCCC2)CC1 | inactive
8 | COc1ccc(-c2nc3ccncc3[nH]2)cc1 | inactive
9 | CC(C)c1nccn1CCCNc1nc(-c2ccncc2)nc2c1cnn2C | inactive
10 | CCCS(=O)(=O)N1CCCC(Cn2c(C)nc3cccnc32)C1 (configuration not stated) | inactive
11 | CCOc1ccccc1CN1CCC(Cc2nc(-c3cccnc3)n[nH]2)C1 (configuration not stated) | inactive
12 | Cn1ccc(Nc2cc3c(cn2)CN(CCc2ccccc2)CCN3)n1 | inactive
